High-throughput results from PubChem BioAssay.
Hits are enriched below; roughly 8% of the tested compounds scored in any of these assays.
TSHR antagonist: human thyrotropin receptor antagonism. 330,000 tested, 0.2% active. TSHR-expressing cells, TSH-stimulated cAMP HTRF, 2 h; stronger effect = lower value. activity change, negative = inhibition, % at 11.5 µM. P16473;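 active = activity change below a set negative limit, meaning inhibition stronger than a set level, cut at about -70% in these data; inconclusive = activity change between two set negative limits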
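Inhibition of cAMP made by TSHR-expressing cells under TSH stimulation (4nM final, EC80; 2 h, 37 deg C) is quantified with a one-step lysis HTRF kit, anti-cAMP cryptate versus cAMP-d2.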
VP16 counter: Gal4-VP16 reporter inhibition counter-screen; AID 2546; Drosophila S2 Gal4-VP16 UAS-luciferase, luminescence, 20 h; 310,000 tested, 3.5% active; Potency, µM (titrated, usually from 53.6 µM), for inactives: at the top dose activity, negative = inhibition, most hits filed as inhibitors;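 note: Gal4-VP16 expression switched on by copper sulfate through the metallothionein promoter; potency is the fitted concentration of half-maximal effect; nearly all actives have a fitted effect of over 50% in size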
RORg inh: blocks mouse ROR gamma transcriptional activity. P51450. Potency, µM (doses to about 53.6 µM), for inactives: top-dose activity change, negative = inhibition, hits mostly inhibitors. 310,000 tested, 5.4% active. Drosophila S2 Gal4-RORgamma UAS-luciferase reporter, 20 h. AID 2551; note: potency is the fitted concentration of half-maximal effect; nearly all actives have a fitted effect of over 60% in size
Target sequence (P51450 whole entry, looked up, the tested form may be a part): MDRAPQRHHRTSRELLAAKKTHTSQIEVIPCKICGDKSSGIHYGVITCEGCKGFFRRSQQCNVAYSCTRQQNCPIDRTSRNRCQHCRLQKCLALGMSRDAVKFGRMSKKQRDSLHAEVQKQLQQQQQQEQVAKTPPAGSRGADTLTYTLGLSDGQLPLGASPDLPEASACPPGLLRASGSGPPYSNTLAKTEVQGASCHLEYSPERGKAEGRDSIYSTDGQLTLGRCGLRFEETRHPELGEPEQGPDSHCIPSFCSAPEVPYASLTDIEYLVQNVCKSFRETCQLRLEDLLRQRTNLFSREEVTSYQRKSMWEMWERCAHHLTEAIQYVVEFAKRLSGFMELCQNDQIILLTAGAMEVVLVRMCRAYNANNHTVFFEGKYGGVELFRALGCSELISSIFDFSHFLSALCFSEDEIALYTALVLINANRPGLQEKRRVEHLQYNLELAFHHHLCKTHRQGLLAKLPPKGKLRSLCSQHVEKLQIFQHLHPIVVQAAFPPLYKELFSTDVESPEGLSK
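Stable Schneider cell line, Gal4 DNA-binding domain fused to ROR gamma, UAS-luciferase. Cmpd 1 hr RT → CuSO4 700 uM final → 20 hr RT → luciferase reagent 10 min → luminescence.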
ELG1 repair inh: inhibitors of ELG1-dependent DNA repair in HEK293T cells; HEK293T ELG1-luciferase reporter, luminescence, 16 h; DNA damage induced by 5-fluorouridine; Potency, µM (series often up to 46.1 µM), for the others: at the top dose activity change, negative = inhibition, hits mostly inhibitors; 330,000 tested, 2.3% active; note: potency is the fitted concentration of half-maximal effect; nearly all actives have a fitted effect of over 55% in size
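5-Fluorouridine DNA damage + compound/DMSO, 2,000 cells/well, 16 h, 37 °C/5% CO2. ONE-Glo, 30 min RT, luminescence. Readout = decrease in reporter signal.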
FBPA coupling cs: coupling enzyme interference in Giardia aldolase counter-screen; activity change, negative = inhibition, % at 58.2 µM, hits read low; coupling enzyme system counterscreen, AmpLite Red fluorescence; 290,000 tested, 0.67% active; in the data active = activity change below about -30%
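Counterscreen lacking aldolase: glyceraldehyde-3-phosphate coupling-enzyme reagent preincubated 10 min at RT with compound (at 57.5 uM final), then substrate/coupling system with AmpLite Red added; fluorescence read at 525/598 nm after 20 min RT.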
An asterisk follows results filed as active. Unless noted, calls come from the whole dose curve; as a rule, active = well fitted curve in the direction sought with a large enough effect; inconclusive = small, poorly fitted or top-dose-only effect, or another doubt; inactive = no such curve, though single readings can be large; an effect the other way counts as inactive or inconclusive. % is set by controls: 0 for no effect and ±100 for the full control effect.

How did Cn1nc(-c2ccccc2)c(/C=N/O)c1Cl do in these assays?
TSHR antagonist: -9.9; VP16 counter: 7.9%; RORg inh: 12.0%; ELG1 repair inh: -9.1%; FBPA coupling cs: -2.4

What do the screens show for `CN(CC(=O)Nc1cccc(F)c1)C(=O)c1ccc(COc2ccccc2)o1`?
TSHR antagonist: -7.5; ELG1 repair inh: 4.2%

Results for COc1ccc(-n2nc(C(=O)NCC(=O)NCCC3=CCCCC3)c3ccccc3c2=O)cc1OC ?
TSHR antagonist: -13.1; VP16 counter: -8.7%; RORg inh: -8.0%; ELG1 repair inh: 9.2µM*; FBPA coupling cs: 0.2

How did Cc1ccccc1-n1c(=O)/c(=C\c2ccco2)s/c1=C(/C#N)C(=O)Nc1ccccc1 do in these assays?
TSHR antagonist: 5.6; VP16 counter: -6.6%; RORg inh: 9.0%; ELG1 repair inh: 4.61µM*; FBPA coupling cs: -14.2

Results for Cc1ccccc1NC(=O)CSc1n[nH]c(-c2ccccn2)n1 ?
TSHR antagonist: -5.3; ELG1 repair inh: inconclusive; FBPA coupling cs: -9.8

What do the screens show for `CSc1ccc(S(=O)(=O)N2CCC(C(=O)N3CCc4ccccc4C3)CC2)cc1`?
TSHR antagonist: 1.5; VP16 counter: 4.3%; RORg inh: 29.9%; ELG1 repair inh: -9.3%; FBPA coupling cs: 2.3

What do the screens show for `CCC(=O)Nc1ccc(NC(=O)c2ccco2)c(OC)c1`?
TSHR antagonist: -1.3; VP16 counter: -3.4%; RORg inh: 24.1%; ELG1 repair inh: inconclusive; FBPA coupling cs: -2.3

Results for O=C(NCc1cccnc1)/C(=C\c1ccc(-c2ccc(Cl)c(Cl)c2)o1)S(=O)(=O)c1ccccc1 ?
TSHR antagonist: inconclusive; VP16 counter: 5.62µM*; RORg inh: 8.91µM*; ELG1 repair inh: 7.31µM*; FBPA coupling cs: -3.5

Results for O=C(Nc1nccs1)C(F)(F)C(F)(F)C(F)(F)C(=O)Nc1nccs1 ?
TSHR antagonist: -0.5; VP16 counter: -1.2%; RORg inh: inconclusive; ELG1 repair inh: -11.8%; FBPA coupling cs: 7.7

How did Cc1ccc(S(=O)(=O)N2CCCC(C(=O)N3CCCc4ccccc43)C2)cc1 (stereo not given) do in these assays?
TSHR antagonist: -18.3; VP16 counter: -0.5%; RORg inh: 21.7%; ELG1 repair inh: -11.0%; FBPA coupling cs: -1.7

Results for CC(C)c1ccc(CNn2cnnc2)cc1 ?
TSHR antagonist: 4.2; VP16 counter: -1.1%; RORg inh: 8.4%; ELG1 repair inh: inconclusive; FBPA coupling cs: 0.7

What do the screens show for `CCN(CC)c1ccc(/C=N/NC(=O)c2c(-c3ccccc3)noc2C)cc1`?
TSHR antagonist: 11.3; VP16 counter: inconclusive; RORg inh: 11.2µM*; ELG1 repair inh: inconclusive; FBPA coupling cs: 0.1

Results for COc1ccc(-c2oc3ccccc3c2C#CC(C)(C)O)cc1 ?
TSHR antagonist: 14.2; ELG1 repair inh: 13µM*

Results for Cc1c(C(=O)N2CCN(c3ccc(F)cc3)CC2)sc2ncnc(N3CCN(c4ccccn4)CC3)c12 ?
TSHR antagonist: -29.2; VP16 counter: -22.9%; RORg inh: 43.8%; ELG1 repair inh: 6.51µM*; FBPA coupling cs: -3.0

Results for CC1=NN(C(=O)CSCc2ccccc2)C(O)(c2ccccc2)C1 (stereo not given) ?
TSHR antagonist: 35.9; VP16 counter: 12.6µM*; RORg inh: inconclusive; ELG1 repair inh: inconclusive; FBPA coupling cs: 13.1

Results for CC(C)CN1CCC2(CC1)CCN(C(=O)c1csnn1)CC2 ?
VP16 counter: -3.8%; RORg inh: -3.1%; FBPA coupling cs: -0.2

What do the screens show for `COc1ccc(-n2c(-c3cccc(OC)c3)nc(=S)c3c2CCCC3)cc1`?
TSHR antagonist: 31.9; VP16 counter: inconclusive; RORg inh: 10µM*; ELG1 repair inh: -5.8%; FBPA coupling cs: 7.0

How did O=C(Nc1nnc(S(=O)(=O)N2CCCC2)s1)c1ccccc1F do in these assays?
TSHR antagonist: -102.9*; VP16 counter: -5.0%; RORg inh: 40.3%; ELG1 repair inh: 20.9%; FBPA coupling cs: -7.8
